Test results from PubChem BioAssay (Tox21).
Inconclusive results are not listed. Unmarked numbers belong to inactive results. Calls of active or inactive are those of the source. Calls follow the shape of the full dose curve.

target: Peroxisome proliferator-activated receptor delta (Homo sapiens) (UniProt Q03181); experiment: qHTS assay to identify small molecule agonists of the peroxisome proliferator-activated receptor delta (PPARd) signaling pathway (AID 743212); settings: HEK293H PPARd-UAS-bla, beta-lactamase FRET ratio, 17 h; series mostly up to 62.6 µM; activation: at the top concentration
Sequence (Q03181 whole entry, looked up): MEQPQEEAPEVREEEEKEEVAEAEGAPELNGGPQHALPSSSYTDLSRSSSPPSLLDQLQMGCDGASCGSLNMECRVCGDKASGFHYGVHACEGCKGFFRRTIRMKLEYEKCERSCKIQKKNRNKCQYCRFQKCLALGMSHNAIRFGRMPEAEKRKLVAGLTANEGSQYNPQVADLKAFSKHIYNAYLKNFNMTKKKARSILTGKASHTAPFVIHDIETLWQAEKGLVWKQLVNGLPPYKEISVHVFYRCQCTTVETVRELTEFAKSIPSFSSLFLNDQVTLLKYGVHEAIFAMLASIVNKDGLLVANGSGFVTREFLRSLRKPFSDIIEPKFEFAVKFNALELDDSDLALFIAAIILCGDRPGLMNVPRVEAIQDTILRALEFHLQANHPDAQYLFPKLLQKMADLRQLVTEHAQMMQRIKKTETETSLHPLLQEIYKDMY
From the text: U.S. Tox21 Program National Center for Advancing Translational Sciences [NCATS] NIH Chemical Genomics Center [NCGC] U.S. Environmental Protection Agency [EPA] National Institutes of Environmental Health Sciences [NIEHS] National Toxicology Program [NTP] U.S. Food and Drug Administration [FDA] Tox21 Assay Overview: The peroxisome proliferator-activated receptors (PPARs) are lipid-activated transcription factors of the nuclear receptor superfamily with three distinct subtypes namely PPAR alpha, PPAR delta (PPARd) and PPAR gamma. All these subtypes heterodimerizes with Retinoid X receptor (RXR) and have different physiological functions. […] To identify the compounds that activate PPAR-delta signaling, GeneBLAzer PPAR delta UAS-bla HEK293H cell line (Invitrogen, Carlsbad, CA, USA) containing a beta-lactamase reporter gene under the control of an Upstream Activator Sequence (UAS) was used to screen the Tox21 compound library.
Tox21 Assay Protocol Summary: PPARd-bla cells were dispensed at 3000 cells/6uL/well in 1536-well black wall/clear bottom plates using a Multidrop Combi (Thermo Fisher Scientific, Waltham, MA) dispenser. After the assay plates were incubated at 37 C and 5% CO2 for 5 h, 23 nL of compounds dissolved in DMSO, positive controls or DMSO only was transferred to the assay plate by a Pintool station (Kalypsys, San Diego, CA). The assay plates were incubated at 37C for 17 h. After 1 uL of LiveBLAzerTM B/G FRET substrate was added using a Bioraptr Flying Reagent Dispenser (FRD) workstation (Beckman Coulter, Indianapolis, IN, USA), the plates were incubated at room temperature for 2 h, and fluorescence intensity was measured by an Envision plate reader (PerkinElmer, Shelton, CT).
% is scaled to controls: 0 for no effect and ±100 for the full control effect.

Compound	outcome	activation
Clc1nc(Cl)c(Cl)c(Cl)c1Cl	inactive	–
O=C(COc1ccc(Cl)cc1)N1CCN(Cc2ccc3c(c2)OCO3)CC1	inactive	–
c1ccc(Nc2ccccc2)cc1	inactive	–
CC(C)OC(=O)C(C)(C)Oc1ccc(C(=O)c2ccc(Cl)cc2)cc1	–	-5.58%
COC(=O)CCC(=O)OC	inactive	–
CCCC(=O)O	inactive	–
CC(C)OC=O	–	4.01%
CC(C(=O)O)c1cccc(C(=O)c2ccccc2)c1 (stereo not given)	inactive	–
CCC(C)(O)CCCC(C)C (stereo not given)	inactive	–
CCCCCCCCCC(=O)OC	inactive	–
O=S(=O)(O)c1ccc(O)cc1	inactive	–
CN(C)CCN(Cc1cccs1)c1ccccn1	inactive	–
Cn1cnc([N+](=O)[O-])c1Sc1ncnc2nc[nH]c12	–	-3.51%
C[Si](C)(C)O[Si](C)(C)C	inactive	–
Oc1ccc(O)cc1	inactive	–
COC(=O)c1ccccc1	inactive	–
O=C(/C=C/C=C/c1ccc2c(c1)OCO2)N1CCCCC1	–	1.75%
COc1ccc(OC)c(C(O)CNC(=O)CN)c1 (stereo not given)	inactive	–
O=C(/C=C/c1ccccc1)OCc1ccccc1	inactive	–
CCCCOCCOCCOCCO	inactive	–

Compound	outcome	activation
Nc1ncn([C@@H]2O[C@H](CO)[C@@H](O)[C@H]2O)c(=O)n1	inactive	–
O=C=Nc1ccc(Cc2ccc(N=C=O)cc2)cc1	inactive	–
CCCCC(CC)COP(=O)(OCC(CC)CCCC)OCC(CC)CCCC (stereo not given)	inactive	–
Cc1ccc2c(n1)Oc1ccc(C(C)C(=O)OCC(=O)N(C)C)cc1C2 (stereo not given)	inactive	–
OC1CCCCCCCCCCC1	inactive	–
C=C(C)C(=O)OCCOC(=O)C(=C)C	inactive	–
CC(C)(C)NC(=O)[C@H]1CC[C@H]2[C@@H]3CC[C@H]4NC(=O)C=C[C@]4(C)[C@H]3CC[C@]12C	inactive	–
CC(C)Oc1ccc2c(=O)c(-c3ccccc3)coc2c1	inactive	–
C[C@]12CC[C@H]3[C@@H](CCC4=CC(=O)CC[C@@]43C)[C@@H]1CC[C@@H]2C(=O)CO	–	-4.61%
Brc1cc(Oc2cc(Br)c(Br)c(Br)c2Br)c(Br)c(Br)c1Br	–	-1.47%
S=C(NC1CCCCC1)NC1CCCCC1	–	-9.78%
CCC(C)CO (stereo not given)	inactive	–
CC(C)=CCCC(C)CCO (stereo not given)	inactive	–
CC(CCC(=O)O)(c1ccc(O)cc1)c1ccc(O)cc1	inactive	–
NC=O	inactive	–
Cc1c(OCC(F)(F)F)ccnc1CS(=O)c1nc2ccccc2[nH]1 (stereo not given)	inactive	–
CN(C)c1nc(N(C)C)nc(N(C)C)n1	inactive	–
O=CCCCC=O	inactive	–
CC(=O)O[C@]1(C(C)=O)CC[C@H]2[C@@H]3C=C(Cl)C4=CC(=O)[C@@H]5C[C@@H]5[C@]4(C)[C@H]3CC[C@@]21C	–	-7.08%
Cc1cccc(C(=O)O)c1	inactive	–
